# Measurements: PubChem BioAssay AID1239 (SRMLSC, 2008)
# The campaign covered roughly 190,000 compounds. About 3,100 (1.6%) were called active. Shown is part of a subset that was picked to be rich in actives. Unmarked numbers belong to inactive results. Cut-off read from the data, not from the text of the source: active = fold change above about 3.3; inconclusive = no clear call, values can overlap the other calls; inactive = below that.
# Experiment: activators of NF-kB expression in neurons, primary screen, cell-based, HTS (AID 1239)
# Details: human neuronal cells, NF-kB reporter expression; at 12.5 µM; active compounds read high
row,SMILES,fold change
1,COc1ccc(CN2CN(C3CCCC3)CSC2=S)cc1,1.11
2,O=C(O)/C=C/c1cn(Cc2ccccc2)nc1-c1cccs1,1.06
3,COc1ccccc1N1CC(O)=C(c2nc3ccccc3s2)C1=N,0.59
4,Cc1ccc2nc(COc3ccc(N(C)S(=O)(=O)c4ccccc4)cc3)cc(=O)n2c1,1.11
5,CCn1c(CSCc2c(Cl)cccc2Cl)n[nH]c1=S,1.06
6,c1ccc2sc(NN=C3CCCC3)nc2c1,8.8 (active)
7,COCc1nnc(NC(=O)c2ccc3c(c2)OCO3)s1,2.07
8,O=C(NNc1ncnc2c1cnn2-c1ccccc1)c1ccco1,1.27
9,O=c1oc2ccccc2cc1-c1csc(Nc2ccc(O)cc2)n1,7.39 (active)
10,CCOc1ncccc1C(=O)OCc1cn2cc(Cl)ccc2n1,1.18
11,COc1ccccc1C1C2=C(COC2=O)Nc2cc3c(cc21)OCO3 (stereo not drawn),1.19
12,O=C(Nc1cccc([N+](=O)[O-])c1)c1ccc2c(c1)OCO2,1.37
13,CC(=O)Nc1cc2ccc(OC(C)=O)cc2oc1=O,1.34
14,COc1ccc(OCCCC(=O)NCCc2ccccc2)cc1,1.08
15,CCCC(O)(CCC)C(=O)NN(C(=O)CCl)c1cccc(C)c1,0.5
16,CCc1ccc(NC2Nc3cc(C)nn3S2)cc1 (stereo not drawn),4.6 (active)
17,CC1CN/C(=C\C(=O)c2ccc(Br)cc2)C(=O)N1 (stereo not drawn),4.31 (active)
18,c1ccc2c(NC3C4CC5CC(C4)CC3C5)nc(N3CCOCC3)nc2c1 (stereo not drawn),0.99
19,COCCOC(=O)C1=C(C)NC(=O)CC1c1cc2c(cc1Br)OCO2 (stereo not drawn),0.99
20,CSc1nc2c(c(=O)[nH]1)C(c1cccc(Cl)c1Cl)CC(=O)N2 (stereo not drawn),1.18
21,CNC(=S)Nc1ccc([N+](=O)[O-])cc1,1.13
22,CCc1ccc(-c2nn(-c3ccccc3)cc2CSC(=N)N)cc1,6.66 (active)
23,O=C(CSc1ccccc1)Nc1ccc(NC(=O)c2ccco2)cc1,1.45
24,CCOc1ccc2nc(C(=O)N3CCCC(C)C3)sc2c1 (stereo not drawn),8.66 (active)
25,CC[n+]1c(C)n(-c2ccccc2)c2ccc(NC(C)=O)cc21,0.85
26,Cn1cc([N+](=O)[O-])c(C(=O)Nc2cnn(Cc3ccc(F)cc3)c2)n1,0.64
27,Cc1cc(NC(=O)CSc2nc3ccccc3n2CC(C)C)no1,1.74
28,CC(=O)Cc1nsc(NC(=O)c2csc3c2CCCC3)n1,1.73
